Assay results published in the supplement of paper PMC11732987, “Enantioselective OTUD7B fragment discovery through chemoproteomics screening and high-throughput optimisation” (Communications Chemistry, 2025).

Assays:
Assay in all cases: log2 ratio of Biotin-Ahx-Ub-VS probe labelling (fragment/DMSO); higher = less target engagement (more negative = stronger competition), active = hit call of the paper (q ≤ 0.05, log2 ratio ≤ -1)
Settings in all cases: compound concentration: 200 uM; treatment time: 3 h
[1] = molecular target: USP34 (UniProt Q70CQ2)
Procedure, shortened: (§1)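 Triplicate samples of HEK293T lysate, 495 µg each, received fragment at 200 µM or vehicle for 3 h, followed by Biotin-Ahx-Ub-VS (0.5 µM final) for 1 h. After NeutrAvidin enrichment of labelled DUBs and LysC/trypsin digestion, peptides were run by diaPASEF LC-MS/MS. The values are average log2 fragment/vehicle ratios from global-median-normalised Spectronaut label-free quantities, tested by unpaired t-test on proteins having ≥2 unique peptides.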

[2] = molecular target: T1, USP36 (UniProt Q9P275)
T1 sequence (whole entry): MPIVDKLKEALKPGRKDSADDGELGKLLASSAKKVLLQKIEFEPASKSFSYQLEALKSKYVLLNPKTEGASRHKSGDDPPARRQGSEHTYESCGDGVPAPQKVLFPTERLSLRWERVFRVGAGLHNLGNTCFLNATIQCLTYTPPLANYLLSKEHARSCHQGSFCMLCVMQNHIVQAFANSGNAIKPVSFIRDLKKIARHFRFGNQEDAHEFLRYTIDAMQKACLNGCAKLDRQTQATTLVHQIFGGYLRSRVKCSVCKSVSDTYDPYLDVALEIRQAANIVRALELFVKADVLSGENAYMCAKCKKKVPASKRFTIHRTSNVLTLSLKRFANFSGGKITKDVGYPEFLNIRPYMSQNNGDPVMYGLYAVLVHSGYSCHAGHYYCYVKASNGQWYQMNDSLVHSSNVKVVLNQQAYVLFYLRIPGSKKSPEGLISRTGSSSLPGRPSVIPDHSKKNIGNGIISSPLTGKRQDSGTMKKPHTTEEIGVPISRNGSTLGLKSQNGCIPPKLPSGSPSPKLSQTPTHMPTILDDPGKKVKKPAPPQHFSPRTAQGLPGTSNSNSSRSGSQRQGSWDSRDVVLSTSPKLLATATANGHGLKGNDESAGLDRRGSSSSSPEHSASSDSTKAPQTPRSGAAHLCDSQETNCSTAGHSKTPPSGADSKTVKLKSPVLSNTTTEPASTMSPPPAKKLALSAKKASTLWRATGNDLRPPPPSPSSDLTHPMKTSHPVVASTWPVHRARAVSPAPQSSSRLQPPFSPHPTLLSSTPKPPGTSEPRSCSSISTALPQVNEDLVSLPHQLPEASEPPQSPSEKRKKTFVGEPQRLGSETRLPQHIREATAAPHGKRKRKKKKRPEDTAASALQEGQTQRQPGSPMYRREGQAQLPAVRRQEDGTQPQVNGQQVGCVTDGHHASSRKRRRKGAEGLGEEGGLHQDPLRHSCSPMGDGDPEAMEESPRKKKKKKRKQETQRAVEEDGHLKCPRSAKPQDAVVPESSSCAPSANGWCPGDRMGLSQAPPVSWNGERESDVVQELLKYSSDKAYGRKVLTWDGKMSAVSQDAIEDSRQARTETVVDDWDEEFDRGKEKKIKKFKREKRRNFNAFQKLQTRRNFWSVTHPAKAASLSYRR
Procedure, shortened: as §1

[3] = molecular target: T2, USP38 (UniProt Q8NB14)
T2 sequence (whole entry): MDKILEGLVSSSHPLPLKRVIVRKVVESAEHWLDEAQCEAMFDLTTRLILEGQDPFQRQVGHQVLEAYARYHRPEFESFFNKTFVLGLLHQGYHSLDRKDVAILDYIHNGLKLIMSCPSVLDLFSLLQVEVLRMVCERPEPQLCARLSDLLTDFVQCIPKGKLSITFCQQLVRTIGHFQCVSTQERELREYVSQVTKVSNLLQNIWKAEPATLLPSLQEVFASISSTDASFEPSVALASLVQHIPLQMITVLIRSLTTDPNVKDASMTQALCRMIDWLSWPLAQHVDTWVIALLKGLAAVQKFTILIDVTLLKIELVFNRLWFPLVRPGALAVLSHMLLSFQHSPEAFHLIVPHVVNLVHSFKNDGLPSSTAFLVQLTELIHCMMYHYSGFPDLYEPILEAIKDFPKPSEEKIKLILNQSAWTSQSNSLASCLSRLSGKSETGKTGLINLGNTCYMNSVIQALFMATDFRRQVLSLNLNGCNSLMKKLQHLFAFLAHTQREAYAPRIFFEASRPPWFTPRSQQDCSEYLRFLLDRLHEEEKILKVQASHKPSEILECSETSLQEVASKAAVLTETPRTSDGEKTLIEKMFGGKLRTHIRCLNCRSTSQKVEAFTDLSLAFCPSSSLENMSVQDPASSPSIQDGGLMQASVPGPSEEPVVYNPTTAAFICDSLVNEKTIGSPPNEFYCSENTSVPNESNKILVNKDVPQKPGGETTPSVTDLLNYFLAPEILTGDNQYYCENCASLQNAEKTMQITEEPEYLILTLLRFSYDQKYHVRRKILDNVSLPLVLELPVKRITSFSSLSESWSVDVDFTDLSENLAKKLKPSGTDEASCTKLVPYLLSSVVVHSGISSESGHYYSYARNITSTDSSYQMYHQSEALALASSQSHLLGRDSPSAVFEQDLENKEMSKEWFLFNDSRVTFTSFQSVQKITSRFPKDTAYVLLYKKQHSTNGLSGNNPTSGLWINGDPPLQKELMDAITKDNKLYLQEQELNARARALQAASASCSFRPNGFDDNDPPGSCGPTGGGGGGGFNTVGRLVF
Procedure, shortened: as §1

[4] = molecular target: T3, USP39 (UniProt Q53GS9)
T3 sequence (whole entry): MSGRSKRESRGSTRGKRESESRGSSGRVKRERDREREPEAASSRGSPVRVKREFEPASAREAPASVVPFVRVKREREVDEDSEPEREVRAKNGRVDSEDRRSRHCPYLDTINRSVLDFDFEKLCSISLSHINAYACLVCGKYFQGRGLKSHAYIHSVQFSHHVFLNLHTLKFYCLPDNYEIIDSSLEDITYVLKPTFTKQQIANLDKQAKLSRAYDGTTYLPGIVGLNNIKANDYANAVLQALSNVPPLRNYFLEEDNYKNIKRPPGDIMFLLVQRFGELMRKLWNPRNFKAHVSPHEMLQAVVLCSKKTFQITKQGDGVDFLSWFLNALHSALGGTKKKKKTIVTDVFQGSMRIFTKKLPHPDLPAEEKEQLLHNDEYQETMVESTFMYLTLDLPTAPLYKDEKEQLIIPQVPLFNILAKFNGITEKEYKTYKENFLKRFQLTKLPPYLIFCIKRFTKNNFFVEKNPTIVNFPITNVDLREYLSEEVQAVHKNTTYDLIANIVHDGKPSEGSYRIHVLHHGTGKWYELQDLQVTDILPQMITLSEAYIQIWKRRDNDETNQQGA
Procedure, shortened: as §1

[5] = molecular target: T4, USP4 (UniProt Q13107)
T4 sequence (whole entry): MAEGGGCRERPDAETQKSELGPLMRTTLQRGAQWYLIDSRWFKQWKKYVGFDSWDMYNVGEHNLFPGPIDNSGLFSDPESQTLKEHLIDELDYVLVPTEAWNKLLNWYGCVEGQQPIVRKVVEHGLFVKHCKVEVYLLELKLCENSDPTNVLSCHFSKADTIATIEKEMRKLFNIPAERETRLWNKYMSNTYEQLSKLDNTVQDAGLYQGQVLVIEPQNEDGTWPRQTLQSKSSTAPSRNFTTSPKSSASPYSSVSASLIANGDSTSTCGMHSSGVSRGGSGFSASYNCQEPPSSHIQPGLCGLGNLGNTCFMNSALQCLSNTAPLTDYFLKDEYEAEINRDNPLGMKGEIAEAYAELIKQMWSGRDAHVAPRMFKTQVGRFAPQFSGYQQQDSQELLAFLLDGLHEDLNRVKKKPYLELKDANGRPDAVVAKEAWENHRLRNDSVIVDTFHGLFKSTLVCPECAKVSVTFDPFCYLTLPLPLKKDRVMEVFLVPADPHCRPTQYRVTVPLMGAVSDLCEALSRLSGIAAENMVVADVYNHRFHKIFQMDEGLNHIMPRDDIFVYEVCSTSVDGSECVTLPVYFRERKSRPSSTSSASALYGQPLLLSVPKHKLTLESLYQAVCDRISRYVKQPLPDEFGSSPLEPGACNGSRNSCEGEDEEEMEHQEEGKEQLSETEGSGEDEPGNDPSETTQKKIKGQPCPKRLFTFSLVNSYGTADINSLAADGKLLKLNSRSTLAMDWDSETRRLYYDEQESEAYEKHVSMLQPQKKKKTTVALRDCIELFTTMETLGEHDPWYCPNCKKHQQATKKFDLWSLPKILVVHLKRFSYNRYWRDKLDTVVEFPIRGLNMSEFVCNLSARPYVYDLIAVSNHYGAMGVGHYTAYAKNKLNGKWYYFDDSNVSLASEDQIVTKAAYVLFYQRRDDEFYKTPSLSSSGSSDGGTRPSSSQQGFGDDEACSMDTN
Procedure, shortened: as §1

Measured: log2 ratio of Biotin-Ahx-Ub-VS probe labelling

Chain of USP34 (Q70CQ2 whole entry, the tested form may be a part): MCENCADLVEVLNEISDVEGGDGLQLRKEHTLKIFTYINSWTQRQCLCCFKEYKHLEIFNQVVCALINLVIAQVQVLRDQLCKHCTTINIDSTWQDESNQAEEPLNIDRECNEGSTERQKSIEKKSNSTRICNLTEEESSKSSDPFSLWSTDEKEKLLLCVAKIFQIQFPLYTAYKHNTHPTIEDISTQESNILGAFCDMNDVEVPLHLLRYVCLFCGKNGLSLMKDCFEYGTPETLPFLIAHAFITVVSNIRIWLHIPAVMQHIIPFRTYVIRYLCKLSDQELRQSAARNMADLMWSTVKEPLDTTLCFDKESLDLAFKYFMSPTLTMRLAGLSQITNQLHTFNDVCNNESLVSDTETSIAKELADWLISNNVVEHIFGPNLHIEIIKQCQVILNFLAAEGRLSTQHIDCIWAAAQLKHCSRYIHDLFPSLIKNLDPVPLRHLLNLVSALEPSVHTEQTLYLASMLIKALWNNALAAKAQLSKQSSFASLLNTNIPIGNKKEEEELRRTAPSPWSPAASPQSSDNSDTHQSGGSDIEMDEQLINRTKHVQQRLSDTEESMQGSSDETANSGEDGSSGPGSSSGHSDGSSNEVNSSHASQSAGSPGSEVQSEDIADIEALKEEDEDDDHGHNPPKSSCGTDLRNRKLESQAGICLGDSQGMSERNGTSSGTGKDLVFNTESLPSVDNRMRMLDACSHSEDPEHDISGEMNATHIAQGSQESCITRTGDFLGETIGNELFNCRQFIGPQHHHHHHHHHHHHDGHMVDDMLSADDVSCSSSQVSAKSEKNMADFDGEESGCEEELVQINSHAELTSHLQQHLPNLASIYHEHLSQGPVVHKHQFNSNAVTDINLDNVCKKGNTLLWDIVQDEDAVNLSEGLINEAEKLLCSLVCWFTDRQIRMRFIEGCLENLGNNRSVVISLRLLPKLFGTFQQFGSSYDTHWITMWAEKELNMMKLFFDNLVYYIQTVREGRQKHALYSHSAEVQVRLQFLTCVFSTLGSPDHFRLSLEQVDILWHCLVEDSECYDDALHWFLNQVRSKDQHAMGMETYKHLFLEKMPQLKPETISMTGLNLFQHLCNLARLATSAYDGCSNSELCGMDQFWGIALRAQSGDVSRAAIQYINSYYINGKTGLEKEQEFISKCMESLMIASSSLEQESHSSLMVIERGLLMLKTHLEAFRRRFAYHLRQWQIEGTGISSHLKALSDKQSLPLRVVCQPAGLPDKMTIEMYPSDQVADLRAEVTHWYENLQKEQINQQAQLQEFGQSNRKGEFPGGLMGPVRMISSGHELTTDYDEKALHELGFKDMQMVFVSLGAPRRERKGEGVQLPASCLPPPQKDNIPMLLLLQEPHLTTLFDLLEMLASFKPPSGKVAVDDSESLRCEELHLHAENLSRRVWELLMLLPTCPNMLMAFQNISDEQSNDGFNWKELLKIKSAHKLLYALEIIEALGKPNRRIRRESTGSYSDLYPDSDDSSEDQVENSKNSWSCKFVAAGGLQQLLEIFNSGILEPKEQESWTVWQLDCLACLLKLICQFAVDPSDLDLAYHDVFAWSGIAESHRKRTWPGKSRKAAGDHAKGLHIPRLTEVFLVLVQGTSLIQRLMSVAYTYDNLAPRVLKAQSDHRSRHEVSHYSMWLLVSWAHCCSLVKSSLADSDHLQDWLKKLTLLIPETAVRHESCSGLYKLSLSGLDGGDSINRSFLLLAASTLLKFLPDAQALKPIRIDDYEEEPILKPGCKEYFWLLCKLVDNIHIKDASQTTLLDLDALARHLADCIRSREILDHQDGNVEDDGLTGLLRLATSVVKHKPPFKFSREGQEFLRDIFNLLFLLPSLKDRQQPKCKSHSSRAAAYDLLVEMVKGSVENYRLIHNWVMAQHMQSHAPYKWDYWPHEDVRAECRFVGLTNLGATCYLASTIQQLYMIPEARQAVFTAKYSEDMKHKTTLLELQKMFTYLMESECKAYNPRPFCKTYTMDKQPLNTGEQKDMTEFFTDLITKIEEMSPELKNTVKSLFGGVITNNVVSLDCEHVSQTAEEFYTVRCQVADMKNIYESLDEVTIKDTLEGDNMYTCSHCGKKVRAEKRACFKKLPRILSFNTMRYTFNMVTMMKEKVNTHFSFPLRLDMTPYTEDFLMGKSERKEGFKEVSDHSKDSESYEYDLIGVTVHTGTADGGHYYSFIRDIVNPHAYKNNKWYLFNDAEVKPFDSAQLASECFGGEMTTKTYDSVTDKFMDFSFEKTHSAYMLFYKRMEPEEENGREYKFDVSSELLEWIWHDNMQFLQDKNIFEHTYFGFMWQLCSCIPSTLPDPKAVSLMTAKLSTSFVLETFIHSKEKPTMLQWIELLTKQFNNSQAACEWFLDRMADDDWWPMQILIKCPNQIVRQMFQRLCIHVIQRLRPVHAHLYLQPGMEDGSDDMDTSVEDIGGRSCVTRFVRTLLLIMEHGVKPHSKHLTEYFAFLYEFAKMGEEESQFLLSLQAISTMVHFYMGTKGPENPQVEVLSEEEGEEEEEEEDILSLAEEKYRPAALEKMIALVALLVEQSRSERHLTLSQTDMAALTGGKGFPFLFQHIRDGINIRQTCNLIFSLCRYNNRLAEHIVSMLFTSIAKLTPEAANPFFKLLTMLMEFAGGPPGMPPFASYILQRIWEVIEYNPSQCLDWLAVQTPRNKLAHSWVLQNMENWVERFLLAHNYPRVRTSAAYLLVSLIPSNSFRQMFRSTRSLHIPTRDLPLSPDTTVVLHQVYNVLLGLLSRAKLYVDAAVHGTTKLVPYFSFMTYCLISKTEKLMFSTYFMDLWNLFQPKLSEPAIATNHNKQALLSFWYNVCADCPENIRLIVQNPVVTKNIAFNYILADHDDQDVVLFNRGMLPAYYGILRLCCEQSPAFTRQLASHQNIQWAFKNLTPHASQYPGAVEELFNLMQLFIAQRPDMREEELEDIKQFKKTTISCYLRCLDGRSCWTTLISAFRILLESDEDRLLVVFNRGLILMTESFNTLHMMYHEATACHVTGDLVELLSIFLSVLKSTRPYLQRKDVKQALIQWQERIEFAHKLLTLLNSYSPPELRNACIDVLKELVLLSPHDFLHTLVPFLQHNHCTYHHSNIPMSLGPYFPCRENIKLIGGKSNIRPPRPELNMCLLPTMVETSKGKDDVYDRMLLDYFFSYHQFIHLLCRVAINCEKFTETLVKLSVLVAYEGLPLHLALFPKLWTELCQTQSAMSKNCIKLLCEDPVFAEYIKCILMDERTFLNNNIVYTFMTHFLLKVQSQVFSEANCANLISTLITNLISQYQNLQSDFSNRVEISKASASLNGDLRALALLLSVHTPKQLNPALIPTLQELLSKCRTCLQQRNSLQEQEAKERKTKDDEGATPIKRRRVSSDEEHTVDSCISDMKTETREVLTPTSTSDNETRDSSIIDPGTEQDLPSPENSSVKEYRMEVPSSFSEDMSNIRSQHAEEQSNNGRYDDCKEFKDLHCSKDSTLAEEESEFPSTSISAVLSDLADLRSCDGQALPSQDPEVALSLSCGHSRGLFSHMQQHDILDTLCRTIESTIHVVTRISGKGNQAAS

Cc1cccnc1NC(=O)C1CCN(C(=O)CCl)CC1.Cl
inactive: [1] -0.124 | [2] -0.102 | [3] -0.157 | [4] 0.0484 | [5] 0.0404
